Rows were chosen to be rich in hits. Some 2.9% of all compounds tested hit in one or more screens of this group.
Nrf2 inh – inhibitors of Nrf2 signaling; A549 ARE-Fluc reporter, luciferase luminescence, 18-24 h; Potency, µM (doses to about 46 µM), for the others: at the highest dose activity change, negative = inhibition, usual class: inhibitors; 360,000 tested, 2.1% active; AID 504444; further: on the % scale 0 is the no-effect control and ±100 the full control effect; nearly all actives have a fitted effect of over 60% in size
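Concentration-response testing used A549 ARE_Fluc cells at 5000 cells/well. Following an 18-24 h compound incubation, viability was read by fluorescence (Ex 405/Em 525) and luciferase output by luminescence.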
S2 tox – reduces viability in counter-screen for ATXN expression inhibitors; S2 cells (HEK-293 line with an ATXN2-luciferase reporter) viability, CellTiter-Fluor protease fluorescence, 24 h; Potency, µM (titrated, usually from 56.7 µM), most hits filed as cytotoxic; AID 651635; 400,000 tested, 0.49% active; further: nearly all actives have a fitted effect of over 40% in size
Nrf2 activator – Nrf2 pathway activation; AID 624171; AREc32 ARE-luciferase reporter (MCF7-derived line), luminescence, 24 h; Potency, µM (series often up to 46.1 µM), for the others: at the top dose activation, most hits filed as activators; 410,000 tested, 0.31% active; further: % of control where 0% means no effect; nearly all actives have a fitted effect of over 65% in size
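Steps: seed AREc32_Fluc cells (1000/well, 5% FBS OPTI-MEM); incubate overnight at 37 deg C; add 23 nL compound; incubate 24 hr; add Steady-Glo; hold 30 min RT; read luminescence.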
ATXN2 expr inh – ATXN2 expression inhibition; HEK-293 ATXN2-luciferase reporter, luminescence, 24 h; Potency, µM (highest dose often 57 µM), without a hit: at the top dose activity change, negative = inhibition, usual class: inhibitors; 360,000 tested, 0.72% active; further: on the % scale 0 is the no-effect control and ±100 the full control effect; nearly all actives have a fitted effect of over 55% in size
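ATXN2-luciferase reporter cells (luciferase flanked by upstream and downstream ATXN2 gene portions) were treated 24 h at 37 °C with compounds at up to 57 uM. SteadyGlo luminescence gave expression; GF-AFC fluorescence gave viability.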
A549 tox – counter-screen for Nrf2 inhibitors: cytotoxicity in A549 cells. Potency, µM (doses to about 46 µM), inactives show at the top dose activity change, negative = cytotoxicity, hits mostly inhibitors. A549 ARE-Fluc cells, CellTiter-Fluor viability, 18-24 h. AID 504648. 390,000 tested, 0.16% active; further: on the % scale 0 is the no-effect control and ±100 the full control effect
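A549 ARE-Fluc cells in 5% FBS OPTI-MEM, 5000 cells/well, rested 2 h then exposed to compounds in concentration-response for 18-24 h at 37 °C. Viability by CellTiter-Fluor fluorescence (Ex 405/Em 525) after 30 min; luciferase luminescence (BugLite, 15 min, RT) read afterwards.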
* marks the source's active call; other numbers are inactive results; i = inactive; ? = inconclusive; nt = not tested or not shown; ! = not active in a repeat; [ ] = another dose, or the depositor's remark. The call rests on the fitted dose curve; in most records, active means well fitted curve in the direction sought with a large enough effect; inconclusive means small, poorly fitted or top-dose-only effect, or another doubt; inactive means no such curve, though single readings can be large; an effect the other way counts as inactive or inconclusive. Potency means the concentration at half of the fitted maximal effect.

SMILES	Nrf2 inh	S2 tox	Nrf2 activator	ATXN2 expr inh	A549 tox
Cc1ccc(NS(=O)(=O)c2ccc(C(=O)N3CCCCCCC3)cc2)cc1	21µM*	i	0%	-11%	-7%
NS(=O)(=O)c1ccc(CNC(=O)C2CCCN2C(=O)c2cccs2)cc1 (stereo not drawn)	22%	i	0%	3%	13%
CCOc1ccccc1C(=O)N1CCN(c2ccc(C(F)(F)F)cn2)CC1	?	i	-1%	?	2%
CO[C@@]12[C@@H]3N[C@@H]3CN1C1=C(C(=O)C(N)=C(C)C1=O)[C@@H]2COC(N)=O	10µM*	?	3%	1.3µM*	?
O=C(N/N=C/c1sc(N2CCOCC2)nc1-c1ccccc1)c1ccccc1O	16µM*	i	0%	?	23µM*
Cc1nn(-c2ccccc2)c(Cl)c1CN(C(=O)CCl)c1ccc(Cl)cc1	-8%	11µM*	-3%	14µM*	-5%
COc1ccc(/C=C/C(=O)Nc2cccc(S(=O)(=O)N3CCOCC3)c2)cc1OC	?	i	5%	-7%	3%
COc1cccc(C2NC(=O)c3ccccc3O2)c1OCc1ccccc1F (stereo not drawn)	-6%	i	2%	10%	1%
CCN(CC)S(=O)(=O)c1ccc2oc(C(=O)NCc3ccc(C)cc3)c(C)c2c1	16µM*	i	0%	?	2%
COc1ccc(-c2onc(C)c2C)cc1S(=O)(=O)N1CCc2ccccc21	18µM*	nt	1%	nt	-1%
C=CCc1cccc(CNc2cnc3ccccc3c2)c1O	23µM*	?	12%	nt	3%
c1ccc(Nc2nc(NCc3ccco3)c3ccccc3n2)cc1	?	i	1%	-31%	-8%
Cc1nc2c(nc1C)C(=O)c1ccccc1C2=O	16µM*	?	-3%	?	?
CC(=O)N1N=C(c2cccc(NS(=O)(=O)c3ccc(C)cc3)c2)CC1c1ccco1 (stereo not drawn)	23µM*	i	0%	13%	?
CC1CC(C)(C)CC2(C1)NC(=O)N(CC(=O)N1CCN(S(=O)(=O)c3cccs3)CC1)C2=O (stereo not drawn)	-4%	i	-1%	nt	-2%
COc1cc(SC)ccc1C(=O)N1CC(C)OC(C)C1 (stereo not drawn)	3%	?	0%	18%	-7%
Cc1ccc(-n2ncc(C(=O)NCc3cccs3)c2C2CCN(C(=O)OC(C)(C)C)CC2)cc1C	21µM*	nt	-1%	nt	-20%
Nn1cnc2scc(-c3ccc(Cl)cc3)c2c1=O	3%	?	7%	nt	8%
C=CCN1C(=O)/C(=C/C=C2/N(CC)c3ccc(S(=O)(=O)N(C)C)cc3N2CC)SC1=S	-12%	0.89µM*	2%	nt	?
CCOC(=O)c1cccc(NC(=O)CCS(=O)(=O)c2ccc3c(c2)CC(=O)N3C)c1	?	i	0%	5%	13%
O=C(Nc1cccnc1)c1ccc(Cl)c(Cl)c1	15%	i	3%	nt	-8%
CC(=O)N(O)CCCCCNC(=O)CCC(=O)N(O)CCCCCNC(=O)CCC(=O)N(O)CCCCCN	10µM*	i	-1%	?	-1%
O=C(NCc1ccco1)/C(=C/c1ccc(C(F)(F)F)cc1)c1nc2ccccc2[nH]1	?	i	?	28%	-1%
O=C(CCC(=O)c1ccc(F)cc1)NCc1ccccc1C(F)(F)F	23%	i	2%	1%	3%
COc1ccc(Nc2oc(COc3ccccc3OC)nc2C#N)cc1	?	i	13%	10µM*	-2%
SMILES	Nrf2 inh	S2 tox	Nrf2 activator	ATXN2 expr inh	A549 tox
CN(C)c1ccc2nc3ccc(=[N+](C)C)cc-3sc2c1	12µM*	25µM*!	-2%	7.9µM*!	?
COc1cccc(CC(=O)n2nc(N)c3cc4ccc(OC)cc4nc32)c1	-25%	i	0%	?	-4%
O=[N+]([O-])c1ccc(N/N=C/c2sc(N3CCOCC3)nc2-c2ccccc2)c(S(=O)(=O)Nc2ccccc2Cl)c1	2.6µM*	?	0%	nt	9.2µM*
O=C(Cc1cccs1)Nc1ccc(-c2nnc(-c3ccccc3)o2)cc1	10%	?	4%	0%	0%
COc1cccc(OC)c1C(=O)Nc1ccc2nc(C)c(C)nc2c1	18%	i	1%	nt	12%
O=C(Nc1ccc(N=Nc2ccccc2)c(NC(=O)C2CCCO2)c1)C1CCCO1 (stereo not drawn)	-12%	i	3%	-37%	?
CC(C)N(C(=O)CSc1ccc(S(=O)(=O)N2CCCCC2)cn1)c1ccccc1	9.2µM*	i	0%	-11%	-1%
CC(=O)OC1CC2(C)C(C(C)=O)CCC2C2CCC3=CC(=O)CCC3(C)C12 (stereo not drawn)	-5%	i	0%	-11%	2%
Cn1c(=O)c2[nH]c(C3CCCC3)nc2n(C)c1=O	6.5µM*	i	1%	-6%	-9%
CCN(CC)c1ccc(S(=O)(=O)N2CCOCC2)cc1NC(=O)CNCc1cccc(Cl)c1	26µM*	?	-1%	?	?
O=C(NCCc1ccc(Cl)cc1)c1ccc(CS(=O)(=O)Cc2ccc(Cl)cc2)o1	nt	nt	6%	nt	-17%
COc1ccc(NC(=O)CCNS(=O)(=O)c2ccc(NC(C)=O)cc2)cc1Cl	4%	i	2%	16%	2%
NC(=S)NN=C1c2ccccc2-c2ccccc21	?	1.4µM*	16%	nt	3%
CCOC(=O)Cn1cc(C(=O)c2ccco2)c2ccccc21	?	?	?	32µM*	-3%
CC(C)CNC(=S)N1CCN(c2nc(-c3ccc(Cl)cc3)cs2)CC1	18µM*	?	3%	16µM*	-2%
Cc1ccc(C2CN=NC23CCc2ccccc2C3=O)cc1 (stereo not drawn)	?	i	5%	51%	1%
O=C(Cc1ccc(F)cc1)Nc1nc(-c2ccc(F)c(F)c2)cs1	23µM*	i	9%	-26%	-29%
COc1ccc(/C=C/c2ccc3ccccc3[n+]2C)cc1OC	-29%	i	11%	nt	-20%
CC(C)(C)c1ccc(OCc2nc3ccccc3n2CCOc2ccccc2)cc1	19%	?	1%	-7%	10%
COc1ccc(-c2cn3ccccc3n2)cc1OC	?	i	11µM*	7%	3%
Cc1ccc(C)c(C(=O)Cn2ncc(Cl)c(Cl)c2=O)c1	6%	18µM*	?	?	-13%
CCC1CN(C(=O)NCc2ccccc2)c2cc(C)ccc2O1 (stereo not drawn)	?	i	0%	9%	?
Cc1c(CC(=O)O)c(=O)oc2cc(OCc3ccc(Br)cc3)ccc12	13%	i	0%	-1%	3%
CC(Sc1nnc(-c2ccco2)o1)C(=O)Nc1ccc(OC(F)F)cc1 (stereo not drawn)	3%	i	4%	21%	6%
Nc1nc(SCC(=O)Nc2c(Br)cc([N+](=O)[O-])cc2Br)n[nH]1	-6%	i	0%	nt	9%
CC(=O)Nc1cc(OC(C)=O)c2nonc2c1OC(C)=O	15µM*	nt	-3%	?	?
CCCCN1CN(Cc2ccccc2)CNC1=S	11%	i	0%	2%	13%

High-throughput results (PubChem BioAssay)
